The list is not random: actives were taken first. Their share in the collection is about 2.9%.
MEKK3 PB1 HTS: modulators of MEKK3-MEK5 PB1 binding, primary screen, biochemical, wildtype MEKK3, multiplex bead flow cytometry, Alexa488-MEK5 | bead-based flow cytometry, Alexa488-MEK5 binding to MEKK3; actives lie on both sides; 0 = blocked by unlabeled MEK5, 100 = vehicle | binding response (% of control), % at 10 µM | 290,000 tested, 1.4% active;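 active means binding response more than 3 SD above or below the average of its plate-row segment, actives on both sides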;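 further: Alexa488 bead fluorescence after subtracting the streptavidin-only scavenger bead signal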
MEKK2 WT-MEK5: modulators of MEK5 binding to wildtype MEKK2, primary screen, biochemical, multiplex bead flow cytometry, Alexa488-MEK5. 290,000 tested, 1.1% active. binding response (% of control), % at 10 µM. Mitogen-activated protein kinase kinase kinase 2 (Homo sapiens), Q9Y2U5. Alexa488-MEK5 binding to MEKK2 WT; actives lie on both sides; in the data active means binding response below about 67% or above about 130%
ABCB6 inh 2: ABCB6 transporter inhibitors, primary screen, K562-ABCB6 cells, flow cytometry, MLPCN library. K562-ABCB6 porphyrin accumulation, 1 h; stronger effect = lower value. fluorescence ratio to DMSO, % at 10 µM. 360,000 tested, 0.19% active;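 active means fluorescence ratio to DMSO below 75%, the collection mean minus 3 SD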;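 further: signal is porphyrin accumulated inside mitochondria; 100% equals median channel fluorescence of DMSO control wells; lower ratio means ABCB6 inhibition with less porphyrin fluorescence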
Target sequence (Q9NP58 whole entry, looked up): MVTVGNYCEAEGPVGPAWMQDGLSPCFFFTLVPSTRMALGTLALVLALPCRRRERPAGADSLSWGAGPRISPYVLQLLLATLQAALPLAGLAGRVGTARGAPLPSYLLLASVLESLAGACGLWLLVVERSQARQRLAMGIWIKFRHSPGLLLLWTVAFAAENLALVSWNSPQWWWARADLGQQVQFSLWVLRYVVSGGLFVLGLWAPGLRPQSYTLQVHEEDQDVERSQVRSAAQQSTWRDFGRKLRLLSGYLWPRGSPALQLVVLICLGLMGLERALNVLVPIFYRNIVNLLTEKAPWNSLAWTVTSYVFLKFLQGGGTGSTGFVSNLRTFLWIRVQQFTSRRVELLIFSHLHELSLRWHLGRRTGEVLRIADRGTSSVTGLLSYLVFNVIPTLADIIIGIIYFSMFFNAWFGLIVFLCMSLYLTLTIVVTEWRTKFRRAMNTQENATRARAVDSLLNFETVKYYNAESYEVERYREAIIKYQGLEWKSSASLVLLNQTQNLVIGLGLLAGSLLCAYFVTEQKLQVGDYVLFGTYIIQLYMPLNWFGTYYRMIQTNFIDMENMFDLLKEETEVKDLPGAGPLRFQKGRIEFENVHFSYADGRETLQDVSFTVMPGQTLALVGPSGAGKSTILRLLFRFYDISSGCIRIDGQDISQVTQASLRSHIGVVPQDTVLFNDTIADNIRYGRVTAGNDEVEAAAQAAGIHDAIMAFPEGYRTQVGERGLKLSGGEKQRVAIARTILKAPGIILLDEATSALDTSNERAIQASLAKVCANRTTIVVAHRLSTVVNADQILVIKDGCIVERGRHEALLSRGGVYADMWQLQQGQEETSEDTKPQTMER
CRFR2-BP antag: antagonists of CRF-BP/CRF-R2 complex, primary screen, cell-based, HEK293, calcium dye fluorescence, uHTS; 350,000 tested, 0.59% active; inhibition, % at 11.8 µM; CRF-induced calcium fluorescence; AID 588475, 2011;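 active means inhibition of the ligand-induced calcium signal above about 50% at the single tested concentration, limit read from the data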
MEKK2mut PB1 HTS: MEK5 binding signal on mutant MEKK2 PB1, primary screen, biochemical, multiplex bead flow cytometry, Alexa488-MEK5; Alexa488-MEK5 binding to MEKK2 mutant; percent response, % at 10 µM; 290,000 tested, 0.35% active; AID 1530, 2009; in the data active means percent response above about 24%, passing the limit was not always enough
CRFBP-R2 agonist: agonists of CRF-BP/CRF-R2 complex, primary screen, cell-based, HEK293, calcium dye fluorescence, uHTS. activation, % at 13.2 µM. calcium dye fluorescence (FLIPR); percent of saturating CRF peptide response. 350,000 tested, 0.46% active;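 active means activation of at least 50%, plus an integration ratio under a set limit after plate pattern correction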;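 further: plate controls were neutral control wells without compound for no effect and CRF at EC100 for full effect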
* hit, by the source's call; i = inactive; x = no result shown.

SMILES | MEKK3 PB1 HTS | MEKK2 WT-MEK5 | ABCB6 inh 2 | CRFR2-BP antag | MEKK2mut PB1 HTS | CRFBP-R2 agonist
COc1ccc(OC)c2sc(N(CCN(C)C)C(=O)/C=C/c3cccs3)nc12 | 101 | 109 | 93 | 10 | 2 | -1
O=S(=O)(c1ccc(-c2csc(Nc3ccc(Br)cc3)n2)cc1)N1CCCC1 | 106 | -4.0* | 90 | -9 | 7 | -1
CC1CCCCN1C(=O)C1CCN(c2nc(-c3ccccc3)nc3c2CCC3)CC1 (stereo not drawn) | 103 | 102 | 100 | -7 | 1 | -1
CC1(c2ccccc2)CC(C)(C)N2C(=O)C3(C(C#N)=C(N)Oc4cc(O)ccc43)c3cccc1c32 (stereo not drawn) | 101 | 88 | 94 | 116* | -4 | -1
CC(=O)c1ccc(OCC(O)Cn2nnc3ccccc32)cc1 (stereo not drawn) | 100 | 97 | 102 | 4 | -2 | 2
O=C(COc1ccc2c(-c3ccccc3)cc(=O)oc2c1)NCc1cccs1 | 93 | 4.0* | 102 | 1 | 5 | -2
Cc1ccccc1OCCC(=O)Nc1cc(S(=O)(=O)N2CCCCC2)ccc1N1CCN(C)CC1 | x | x | 101 | -37 | x | 68*
COc1ccc(C(=O)COC(=O)c2cccnc2SC)cc1 | 102 | 101 | 101 | 78* | 2 | 0
N#C/C(=C(/O)CSc1nnc(Cc2cccs2)n1C1CCCCC1)c1nc2ccccc2[nH]1 | 106 | 109 | 94 | -27 | 8 | 6
Nc1ccc(Oc2cccc(Oc3ccc(N)cc3)c2)cc1 | 96 | 93 | 102 | -15 | -7 | 1
COc1cc(/C=C/C(=O)/C=C(O)/C=C/c2ccc(O)c(OC)c2)ccc1O | x | x | 254 | -75 | x | 130*
Cc1onc(-c2ccccc2)c1C(=O)N1CCC(CO)(Cc2ccccc2)CC1 | 101 | 98 | 95 | -12 | 6 | 0
CCCCOc1ccc2c(c1)/C(=C(\C(Cl)=C(Cl)Cl)[N+](=O)[O-])N2 | 104 | 93 | 283 | 68* | -4 | 0
CCN(CC)c1ccc(C=C2SC(=S)NC2=O)cc1 | x | x | 700 | -164 | x | 168*
COc1ccc(-n2nc3c(N4CCC(C(=O)N5CCC(C)CC5)CC4)nnc(C)c3c2C)cc1 | 139* | 476* | 201 | -2 | 920* | 16
O=C(N/N=C/c1ccccc1)c1ccc(OCc2ccccc2)cc1 | 97 | 96 | 95 | 7 | -7 | 1
O=Cc1cc(CCC(=O)O)ccc1O | 100 | 103 | 100 | -3 | 1 | 0
COC(=O)N/N=C(C)/C=C/c1ccccc1 | 103 | 105 | 102 | 7 | 0 | -5
CC(=O)c1cc(NC(=O)c2ccc(C)cc2)c(=O)oc1/C=C/N(C)C | 106 | 108 | 98 | -83 | 14 | 123*
COc1ccc(-c2c(C)nn3c(N4CCCCCC4)cc(C)nc23)cc1OC | 105 | 106 | 92 | 56* | 4 | -2
COCCN1CCC(CO)C1 (stereo not drawn) | x | x | 87 | 62* | x | 2
CCCCn1c(N)c(N(CCOC)C(=O)C2CCN(C(=O)c3ccc(F)cc3)CC2)c(=O)[nH]c1=O | x | x | 96 | 5 | x | 0
O=C(NNC(=O)c1csc(-c2cccs2)n1)c1ccc(Cl)cc1 | x | x | 99 | x | x | x
COc1ccc(OC)c(N2C(N)=NC(N)=NC23CCCC3)c1 | 101 | 105 | 98 | -6 | 6 | -2
CCOc1cc(Br)cc(/C=C2\SC(=Nc3ccccc3)NC2=O)c1O | 103 | 102 | 104 | -13 | 2 | 2
SMILES | MEKK3 PB1 HTS | MEKK2 WT-MEK5 | ABCB6 inh 2 | CRFR2-BP antag | MEKK2mut PB1 HTS | CRFBP-R2 agonist
Cc1ccc(NC(=O)C2CCN(S(=O)(=O)c3ccc4ccccc4c3)CC2)nc1 | x | x | 97 | 15 | x | 0
O=C(O)C1C2C=CC(O2)C1C(=O)Nc1ccccc1C(F)(F)F (stereo not drawn) | 103 | 109 | 101 | 58* | 5 | 0
O=C1OC(c2ccccc2)=C/C1=C/N1CCOCC1 | 103 | 98 | 98 | -3 | 3 | 0
CC1CCN(S(=O)(=O)c2ccc(C(C)C)cc2)CC1 | 102 | 99 | 94 | -257 | -4 | 90*
CCOc1ccc(CCN2C(=O)C(=O)N([C@H](CCCN(C)Cc3ccccc3)CNCc3ccccc3)C[C@@H]2C(C)C)cc1 | 96 | 105 | x | x | 5 | x
COc1ccc(OC)c(C2=C/C(=C/c3ccccn3)C(=O)O2)c1 | 90 | 82 | 108 | -59 | -12 | 76*
COc1ccc(NC(=O)c2ccc(S(=O)(=O)N3CCCCCC3)cc2)c(OC)c1 | 98 | 101 | 99 | 2 | 10 | 2
O=C(c1cc2nc(-c3ccccc3)cc(-c3ccccc3)n2n1)N1CCN(C(=O)c2ccco2)CC1 | 97 | 96 | 94 | 55* | 15 | 0
O=C(O)c1ccccc1NS(=O)(=O)c1cccc(-n2sc3ccccc3c2=O)c1 | 102 | 97 | 100 | 11 | -6 | 1
C[C@@H](c1ccccc1)N1C[C@@H](COCc2ccccc2)Oc2cc(N3CC[C@H](O)C3)ccc2S1(=O)=O | x | x | 99 | x | x | x
CCN(CC)Cc1c(C)[nH]c2ccc(NC(C)=O)cc2c1=O | x | x | 101 | 67* | x | 0
Cc1ccc(N2CC(C(=O)NC3CCC(C)CC3)CC2=O)cc1 (stereo not drawn) | 106 | 108 | 99 | 67* | 11 | 1
CCOc1ccccc1N1CCN(C(=O)Cc2ccc(S(=O)(=O)N3CCOCC3)s2)CC1 | x | x | 98 | 101* | x | 0
CS(=O)(=O)N1CCN(C(=O)COc2ccccc2)CC1 | 92 | 86 | 91 | -1 | -15 | 1
Oc1ccc2ccccc2c1C=Nc1cc(C(F)(F)F)ccc1N1CCCC1 | 95 | 6.0* | 137 | -35 | 17 | 4
CSCCC(NC(=O)COc1ccccc1)C(=O)N1CC(C)OC(C)C1 (stereo not drawn) | x | x | 99 | 15 | x | -2
O=C(O)c1cn(Cc2ccccc2)c2ccc(Cl)cc2c1=O | x | x | 98 | 0 | x | 0
C/C(=N\NC(=O)c1cccc(Cl)c1)C1C(=O)c2ccccc2C1=O | 92 | 95 | 98 | 85* | -3 | 26
O=C(O)CC1SC(=Nc2ccc(O)cc2)NC1=O (stereo not drawn) | 112 | 104 | 103 | -5 | 0 | 0
Cc1cc(S(=O)(=O)NCc2ccccc2)ccc1OCC(=O)NCC1CCCO1 (stereo not drawn) | 98 | 98 | 98 | -360 | -2 | 241*
CCN1CCN(C(=O)c2ccc(Cl)c(S(=O)(=O)N(C)c3ccccc3)c2)CC1 | x | x | 95 | 0 | x | 0
CCOc1cc(C)c(C(C)C)cc1S(=O)(=O)n1cnc(C)c1 | 99 | 97 | 103 | -49 | 0 | 104*
